Biological target: IDI2
Assay: pooled miR-30 sensor sort-seq; sequence = guide strand
Details: shRNA
Further: reference of the scale not given here.

Row | Sequence | sensor-assay potency score (higher = more potent)
1 | TTTCGTTTCACTGGGATCCGGG | -0.0224
2 | TAGGATGCAAGATTGAATGTGT | 0.9
3 | TTATTTGTAAGCATATTACTGA | 0.0641
4 | TTTTCTTCCAGTTCTGCTGGGT | 0.298
5 | TAAACGTCGAGTCACTTGGCTG | -1.26
6 | TTGTGAAGCTCCACAAACGGGG | -0.921
7 | ATTCTCATCCACAACAATCAGC | -0.745
8 | TTGTCATGAACACAATGTCCTC | -1.35
9 | TAACCTTATCATTCTCATCCAC | -0.207
10 | TTTCTCAATGTTTTCGTTCAGA | -0.492
11 | TAGTGATTTATACATGATGGGC | -1.3
12 | TTTCGTGTCCGACCTCTGCTGT | -0.749

Biological target: IER5
Assay: as above
Details: shRNA

Row | Sequence | sensor-assay potency score (higher = more potent)
13 | TACAAAAATCAATACAACGAAG | -1.23
14 | TTCTTATGCAGCTTGATGCCGC | -0.805
15 | TTCATGTCTCTCAGCACCGGCT | -0.831
16 | TTTCCTAGAGTAATCACAGGAT | 0.282
17 | TAAAAATATATCTTTTCTCTAT | -0.862
18 | TTGTAGATCTTGCCCAGAGAGA | -1.34
19 | TTATGCAGCTTGATGCCGCCGC | -0.467
20 | TTATCGCAGCAGATCTGCCCGG | -0.618
21 | TTCCAAGCTTGAACTCTTCTGT | 0.444
22 | ATAAGGTCTTTCCACTTCGGGC | -1.59
23 | TATCGCAGCAGATCTGCCCGGG | -0.199
